This note sets out measurements from PubChem BioAssay (NCATS).

Inconclusive results are not listed. Active and inactive are the calls of the source. The call rests on the fitted dose curve. Starred links: 1 amine or outer side, 2 acyl side, 3 side chain; linkers in the order of their positions; H or OH if unused. Non-standard residues stand in square brackets, D forms with d. Residues, ends and D or L forms follow the SMILES beside them. ξ: configuration not given here. X1 = CCCCCCCCCC(=O)[C@H](C(=O)[*:2])[C@@H]1CNC(=O)[C@@H](N[*:1])CS1; X4 = O=C(C1CC2(c3ccc(O)cc3)c3ccccc3NC2N1[*:1])[*:2]; ξW = NC(Cc1c[nH]c2ccccc12)C(=O)O; ξY = NC(Cc1ccc(O)cc1)C(=O)O

This experiment is described as follows: qHTS for inhibitors of Rabies Virus screened against the NCATS CANVASS Library (AID 1347402). Further: 0% is about no effect. The conditions noted are these: Rabies virus infection cell assay; series mostly up to 45.9 µM; activity change, negative = inhibition: at the top concentration. On the technique in general: Quantitative high-throughput screening tests each substance at several concentrations.
Regarding `O=Cc1ccc2n1C[C@@]1(C[C@H](O)[C@H](O)CO1)OC2`, the “activity change, negative = inhibition” value is 10.3% (inactive).
On the same count and under the same terms, to `C=C1C[C@@]23C=CC(=O)[C@@](C)(CCC(=O)Nc4c(O)ccc(C(=O)O)c4O)C2C[C@@H]1CC3O` (stereo partly drawn) belongs 3.39% (inactive); to `CO[C@H]1[C@@H](OC(=O)/C(C)=C\[C@@H]2O[C@@H]2[C@H]2O[C@H]2C)[C@H](O)[C@H](OCC23C[C@@H]4[C@H](C)CC[C@H]4C4(C=O)CC2C=C(C(C)C)C34C(=O)O)O[C@@H]1C` (stereo partly drawn), -16.9% (inactive).
On the same count and under the same terms, to `C[C@@]12C[C@@H](C[C@@H]3C(=O)O[C@@H](c4ccoc4)[C@H](OC(=O)c4ccccc4)[C@@H]31)OC2=O` belongs -29.9% (inactive).
Take `C=C1C[C@@]23C=CC(=O)[C@@](C)(CCC(=O)Nc4c(OC5O[C@H](CO)[C@@H](O)[C@H](O)[C@H]5O)ccc(C(=O)O)c4O)C2C[C@@H]1CC3` (stereo partly drawn): the “activity change, negative = inhibition” value is 7.66% (inactive).
Same read-out and setting: for `C/C=C/c1cc(OC)c2c(c1)[C@@H](C)[C@H](c1ccc(O)c(OC)c1)O2` the value was -6.82% (inactive).
The same measure, in the same setting: to `C[C@@H]1O[C@H](c2c(O)cc(O)c3c(=O)cc(-c4ccc(O)cc4)oc23)[C@H](O)[C@H](O)[C@H]1O` belongs -2.2% (inactive); to `C/C1=C/[C@@H](C)[C@H](O)[C@@H](O)/C=C/CC/C=C/C(=O)O[C@@H]1[C@H](C)C(=O)/C=C/CC1CC(=O)NC(=O)C1`, 11.6% (inactive).
Same read-out and setting: for `CO[C@H]1/C=C/CC[C@@H](S[C@@H]2O[C@H](CO)[C@@H](O)[C@H](O)[C@H]2O)CC(=O)O[C@@H](/C(C)=C/[C@H](C)C(=O)CCCC2CC(=O)NC(=O)C2)[C@@H](C)[C@@H]1O` the value was -23.8% [at 0.021 µM] (inactive); for `O=C1c2c(O)cc(O)cc2OC(c2ccc(O)cc2)C1O` (stereo not drawn), -19% (inactive).
For `CC(=O)N[C@H](C)c1nc(/C=C/C=C/C(=O)CC2CC(=O)CC[C@]2(C)O)cs1` (stereo partly drawn), the “activity change, negative = inhibition” value is -4.07% (inactive).
Consider `C=C(C)[C@@H]1CC[C@]2(C)CC[C@]3(C)[C@H](CC[C@@H]4[C@@]5(C)CC[C@H](O)C(C)(C)[C@@H]5CC[C@]43C)[C@@H]12`, for which the call was inactive.
With `CCCCCCCCCC(=O)[C@@H]1C(=O)N[C@@H](CC(C)C)C(=O)N[C@H](C)C(=O)N2CCC[C@H]2C(=O)N[C@@H](C(C)C)C(=O)N[C@H]2CS[C@H]1CNC2=O` (cyclo(L[dA]PV[X1])), the “activity change, negative = inhibition” value is -9.71% (inactive).
Still for that read-out and setting: to `C=C1C[C@@]23C=CC(=O)[C@@](C)(CCC(=O)Nc4c(O)ccc(C(=O)O)c4O)C2C[C@@H]1C(O)C3` (stereo partly drawn) belongs 6.85% (inactive); to `CC12C[C@]3(O)O[C@@H](O1)[C@]1(COC(=O)c4ccccc4)[C@@H]3CC21OC1OC(CO)C(O)C(O)C1O` (stereo partly drawn), -4.13% (inactive).
Same read-out and setting: for `CCCCCCC[C@@H](C/C=C/CCC(=O)NCCc1c[nH]c2ccccc12)OC` the value was -30.3% (inactive); for `C[C@@H]1C(=O)[C@]23CC[C@H]1C[C@]21O[C@H]2C(C)(C)C=CC(=O)[C@]23COC1=O`, -15.3% (inactive).
The same measure, in the same setting: to `CN1CCc2cc3c(c4c2C1(C)C(=O)c1cc(O)ccc1-4)OCO3` (stereo not drawn) belongs -17.4% (inactive); to `CS/C=C/C(N)=O`, -10.9% (inactive); to `C/C=C1/CC[C@@H]2c3[nH]c4ccccc4c3CCN2C1`, -12.7% (inactive).
Turning to `CC(CCC[C@]1(C)C(=O)C=C[C@@]23C[C@]4(C)O[C@@H](C[C@@H]4[C@H]2O)C31)C(=O)O` (stereo partly drawn), the “activity change, negative = inhibition” value was -0.0817% (inactive).
Same read-out and setting: for `C/C(=C\[C@H](C)C(=O)/C=C/CC1CC(=O)NC(=O)C1)[C@@H]1OC(=O)CCCC/C=C/[C@H](O)[C@@H](O)[C@@H]1C` the value was -9.29% (inactive); for `CC1C(=O)C23CCC1C[C@@]21O[C@H]2C(C)(C)C=CC(=O)[C@@]23COC1=O` (stereo partly drawn), -2.78% (inactive); for `CC[C@H](C)[C@H](NC(=O)C(Cc1ccc(O)cc1)NC(=O)C(Cc1c[nH]c2ccccc12)NC(=O)[C@H](C)N)C(=O)N1C(C(=O)NC(Cc2ccc(O)cc2)C(=O)O)CC2(c3ccc(O)cc3)c3ccccc3NC12` (stereo partly drawn) (H-A[ξW][ξY]I[X4][ξY]-OH), -8.41% (inactive).
Take `CC(C)=CCC[C@]12c3cc4c(cc3CC[C@@]1(C)[C@H](C)CC[C@@H]2O)[nH]c1ccccc14`: the “activity change, negative = inhibition” value was -2.51% (inactive).
On the same count and under the same terms, to `C[C@@]12CCC[C@@](C)(C(=O)OP(=O)(O)OC[C@H]3O[C@@H](n4cnc5c(N)ncnc54)[C@H](O)[C@@H]3O)[C@H]1C[C@@H](O)[C@@]13C[C@@H](CC[C@@H]21)[C@](C)(O)C3` belongs -14.5% (inactive); to `CC(=O)O[C@H]1C[C@@]2(C)[C@@H](CC[C@H]3[C@@]4(C)C=CC(=O)[C@@H](C)[C@@H]4[C@H](OC(C)=O)C(=O)[C@@]32C)/C1=C(\CCC=C(C)C)C(=O)O`, -0.717% (inactive); to `COC(=O)[C@]1([C@H]2CCC(=O)O2)CC(=O)c2c(O)cc(C)cc2O1`, -10.4% (inactive).
